High-throughput results deposited in PubChem BioAssay by National Center for Advancing Translational Sciences (NCATS).
uPA generation – blocks generation of uPA at the cell surface; cell surface uPA generation assay, qHTS; Potency, µM (series often up to 38.3 µM), for the others: at the highest dose activity change, negative = inhibition, most hits filed as inhibitors; 330,000 tested, 0.31% active; AID 540303; active = well fitted inhibition curve with a large enough effect; inconclusive = small, poorly fitted or top-dose-only effect; inactive = no such curve, though single readings can be large or run the other way; tested in mouse RAW 264.7 cells; note: potency is the fitted concentration of half-maximal effect; nearly all actives have a fitted effect of over 55% in size
IL-1B inflam inh – inhibitors of inflammasome signaling (IL-1 beta secretion). 360,000 tested, 4.7% active. THP-1 LPS/ATP IL-1B secretion, AlphaLISA, 16 h; hits give low values. activity change, % at 57.5 µM; in the data active = activity change below about -50%; inconclusive = mostly about -30% to -49%
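Secreted IL-1B measured by AlphaLISA bead assay after 16 h compound exposure of THP-1 cells; compounds (final up to 57.5 uM) added 1 h before LPS (250 ng/mL) and ATP (1.25 mM) stimulation; lower signal means less secretion.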
TDP1 cell CPT – growth inhibition of DT40 Tdp1-/-;hTDP1 cells with camptothecin (screen for TDP1 inhibitors); Potency, µM (top dose mostly 46.2 µM), without a hit: at the top dose activity change, negative = growth inhibition, actives largely listed as inhibitors; 420,000 tested, 12% active; chicken DT40 Tdp1-/-;hTDP1 cells + 20 nM CPT, ATP luminescence, 48 h; AID 686979; note: potency is the fitted concentration of half-maximal effect; nearly all actives have a fitted effect of over 55% in size
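Chicken DT40 Tdp1-/- cells stably complemented with human TDP1 were seeded at 400 cells/well in medium containing 20 nM camptothecin, exposed to pin-transferred compounds, and grown at 37 °C for at least 48 hr. Viability was read as ATP luminescence.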
TDP1 cell noCPT – qHTS for Inhibitors of human tyrosyl-DNA phosphodiesterase 1 (TDP1): qHTS in cells in absence of CPT | AID 686978, 2013 | DT40 Tdp1-/- hTDP1 cells, no CPT, ATP luminescence, 48 h | 420,000 tested, 15% active | Potency, µM (titrated, usually from 46.2 µM), inactives show at the highest dose activity change, negative = growth inhibition, actives largely listed as inhibitors; note: potency is the fitted concentration of half-maximal effect; nearly all actives have a fitted effect of over 55% in size
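Growth of hTDP1-complemented DT40 Tdp1-knockout cells is measured by ATP luminescence after at least 48 hr compound exposure at 37 °C, with DMSO substituting for the 20 nM CPT used in the parallel screen.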
HT1080-NT tox – kills 2HG-producing HT-1080-NT fibrosarcoma cells; 360,000 tested, 1.6% active; HT-1080-NT fibrosarcoma viability, CellTiter-Glo ATP luminescence, 48 h; Potency, µM (series often up to 46.1 µM), for the others: at the highest dose activity, negative = less viability, usual class: cytotoxic;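 note: NT is the 2HG producing partner of a matched IDH1 knockdown line; potency is the fitted concentration of half-maximal effect; 0% = DMSO-treated cells and -100% = media-only wells without cells; nearly all actives have a fitted effect of over 55% in size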
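Luminescent CellTiter-Glo readout after 48 hours of compound exposure at 37 degrees C defined viability of HT-1080-NT cells. Activity was normalized to DMSO wells and cell-free media wells; concentration-response curves were fitted and assigned curve classes.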
HT1080 IDH1KD tx – HT-1080 IDH1 knockdown cell toxicity (counter line). HT-1080 IDH1 knockdown viability, ATP luminescence, 48 h. Potency, µM (titrated, usually from 46.1 µM), without a hit: top-dose activity, negative = toxicity, most hits filed as cytotoxic. 360,000 tested, 2% active;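 note: potency is the fitted concentration of half-maximal effect; 0% = DMSO wells and -100% = cell-free medium wells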
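After a 2 h attachment period, IDH1KD HT-1080 cells took pin-transferred compound for 48 h at 37 °C; ATP-based luminescence after 10 min room-temperature reagent incubation reported viability.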
* marks the source's active call; other numbers are inactive results; ? = inconclusive; nt = no result given; ! = not active in a repeat; [ ] = dose if it differs, or a comment. A selection: hits, their analogues and other compounds. The true share with any hit is near 19%. Unless noted, calls come from the whole dose curve; as a rule, active = well fitted curve in the direction sought with a large enough effect; inconclusive = small, poorly fitted or top-dose-only effect, or another doubt; inactive = no such curve, though single readings can be large; an effect the other way counts as inactive or inconclusive. Unless noted, % is set by controls: 0 for no effect and ±100 for the full control effect.

SMILES	uPA generation	IL-1B inflam inh	TDP1 cell CPT	TDP1 cell noCPT	HT1080-NT tox	HT1080 IDH1KD tx
Cc1cc(O)c(C)c2c1CC[C@H]1[C@H](C)C(=O)O[C@H]21	nt	nt	4%[9.04 µM]	-16%[9.04 µM]	nt	nt
CCOc1ccc(N2CC(NC(=O)c3ccc(S(=O)(=O)N4CCOCC4)cc3)CC2=O)cc1 (configuration not stated)	nt	nt	-7%	?	nt	nt
CCc1ccc(NC(=O)CC2C(=O)N(c3ccc(C)cc3)C(=O)N2CCc2ccncc2)cc1 (configuration not stated)	-1%	-3	?	23µM*	-21%	-14%
Cn1cc(S(=O)(=O)N2CCCCC2)cc1C(=O)Nc1ccc(OC(F)(F)F)cc1	nt	nt	-1%	-24%	nt	nt
Clc1ss/c(=N\c2ccccn2)c1Cl	-8%	-91*	-13%	-15%	8%	11%
CS(=O)(=O)N1N=C(c2ccccc2)CC1c1ccc2nccnc2c1 (configuration not stated)	-2%	-5	?	26µM*	13%	11%
CN(C)CC/C=C1\c2ccc(F)cc2Sc2cc(F)c(Cl)cc21	-18%	-61*	?	?	?	?
CCN(CC)CCNC(=S)Nc1ccc2nc(N3CCCC3)cc(C)c2c1	?	-66*	13µM*	10µM*	?	?
Cc1cc(C)cc(NC(=S)Nc2ccc3cn[nH]c3c2)c1	-3%	-53*	-23%	?	17%	24%
CC(C)N1CCN(C(=O)c2ccc(NC(=O)c3ccc(Br)o3)cc2)CC1	-7%	-8	-1%	2%	?	13%
CCn1c2ccccc2c2cc(CN3CCN(Cc4ccc(Cl)cc4)CC3)ccc21	nt	nt	15µM*	?	nt	nt
Cc1c(Cl)cccc1NC(=O)N1CCOc2ccccc21	nt	nt	-15%	?	nt	nt
COc1ccc(NC(=O)C2COc3ccccc3C2)cc1Cl (configuration not stated)	nt	nt	18µM*	16µM*	nt	nt
COc1cc(Cn2c3ccc(NC(=O)NCc4ccc(F)cc4)cc3c(=O)n2C)ccc1F	nt	61	5.8µM*	5.2µM*	?	?
COc1cc(/C=C(\C(=O)O)c2ccc(S(=O)(=O)N3CCCC3)s2)ccc1OCCC(C)C	-9%	0	23µM*	?	0%	0%
COc1ccc(Cl)cc1NC(=O)N1CCN(Cc2cc(=O)n3nc(-c4ccccc4)sc3n2)CC1	nt	nt	-14%	-23%	nt	nt
COc1ccc(NC(=O)N(C)C[C@H]2Oc3ccc(NC(=O)Nc4ccc5c(c4)OCO5)cc3C(=O)N([C@H](C)CO)C[C@@H]2C)cc1	7%	6	2%	0%	6%	9%
Cc1ccc(/C=C/S(=O)(=O)NCCC(=O)NCc2ccccc2F)cc1	1%	-11	-2%	-26%	5%	6%
CN1CCN(c2ccc(-c3cccc(NC(=O)COc4ccc(Cl)cc4Cl)c3)nn2)CC1	-11%	-19	?	?	?	-26%
CCCCNC(C(=O)Nc1ccc(Cl)c([N+](=O)[O-])c1)c1ccccc1 (configuration not stated)	-1%	?	?	21µM*	-16%	-6%
Sc1oc(-c2ccccc2)cc1C=Nc1ccccc1	nt	0	5.8µM*	16µM*	7.9µM*	11µM*
Nc1nonc1C(=O)NCCNCc1cccc(Cl)c1Cl	nt	nt	-22%	-27%	nt	nt
CS(=O)(=O)Nc1ccc(C(=O)CC(=O)Nc2ccc([N+](=O)[O-])cc2)cc1	-1%	-10	-1%	-18%	-20%	-15%
Clc1ccccc1Cn1cccc1C1=NC(Cc2ccccc2)CO1 (configuration not stated)	nt	nt	4%	-16%	nt	nt
COC(=O)c1ccccc1NC(=O)C1=CC(c2cccs2)=NS(=O)(=O)N1C	-17%	15	?	?	0%	7%
SMILES	uPA generation	IL-1B inflam inh	TDP1 cell CPT	TDP1 cell noCPT	HT1080-NT tox	HT1080 IDH1KD tx
COc1cc(/C=N/NC(=O)c2ccc(COc3cc(C)ccc3C(C)C)cc2)cc(OC)c1O	3%	-5	16µM*	13µM*	21µM*	21µM*
COc1ccc(N2CCN(CCCNC(=O)c3cc4sccc4n3C)CC2)cc1	nt	?	-27%	?	?	?
COc1cccc(/C=N/Nc2ncnc(Cl)c2N)c1O	-8%	14	0.82µM*	0.52µM*	8.2µM*	4.1µM*
CC(C)CC1NC(=S)N(C2CCCCC2)C1=O (configuration not stated)	3%	7	8.2µM*	15µM*	0%	3%
COc1ccc(-c2nc3ncccc3o2)cc1NC(=O)c1ccco1	-10%	-12	?	?	10%	9%
COc1ccc(S(=O)(=O)N(C)C[C@H]2OCc3cn(nn3)CCCC(=O)N([C@@H](C)CO)C[C@@H]2C)cc1	nt	-4	0%	9%	16%	17%
CN(C)c1ccc([C@@H]2[C@@H]([N+](=O)[O-])[C@H]3C=Cc4ccccc4N3[C@H]2C(=O)c2ccc(Cl)cc2)cc1	-7%	?	6.5µM*	7.3µM*	-8%	-8%
Cc1nn(C)c(C)c1S(=O)(=O)N(CC(=O)NCCc1ccc(Cl)cc1)c1ccc(C(C)C)cc1	nt	nt	16µM*	15µM*	nt	nt
CNC[C@H]1OCc2ccccc2-c2ccccc2C(=O)N([C@@H](C)CO)C[C@H]1C	nt	9	5%	-6%	-1%	-2%
COc1ccc(Cc2c(-c3cccc(Br)c3)nc3ccc(Br)cn23)c(C)c1	nt	11	?	?	-11%	0%
COc1ccccc1/C=N/NC(=O)c1csc(C)c1C	1%	-5	7%	-8%	17%	21%
COc1cc(C(=O)OCC(=O)Nc2ccc(N3CCOCC3)cc2)ccc1OCC(C)C	-6%	27	-9%	?	2%	-1%
COc1ccc(CN2[C@@H](CC(=O)O)c3ccccc3S2(=O)=O)cc1	-4%	0	?	2.8µM*!	11%	-1%
